Experimental findings from article PMC7862700, “An all-to-all approach to the identification of sequence-specific readers for epigenetic DNA modifications on cytosine” are described below.

What all share (assay): DAPPL (digital affinity profiling via proximity ligation, sequencing); 10 mM Tris-HCl pH 7.5, 50 mM NaCl, 1 mM DTT, 4% glycerol, room temperature, 30 min; GST-TFs on glutathione beads, 16-mer random dsDNA library, 0.1% formaldehyde crosslink after washing; high values mean tight binding
Common to all, as to settings: protein: recombinant; tags: N-terminal GST; dsDNA, one strand shown

The target of one assay is T1, FLI1 (Homo sapiens, UniProt Q01543 1-452).
T1 sequence: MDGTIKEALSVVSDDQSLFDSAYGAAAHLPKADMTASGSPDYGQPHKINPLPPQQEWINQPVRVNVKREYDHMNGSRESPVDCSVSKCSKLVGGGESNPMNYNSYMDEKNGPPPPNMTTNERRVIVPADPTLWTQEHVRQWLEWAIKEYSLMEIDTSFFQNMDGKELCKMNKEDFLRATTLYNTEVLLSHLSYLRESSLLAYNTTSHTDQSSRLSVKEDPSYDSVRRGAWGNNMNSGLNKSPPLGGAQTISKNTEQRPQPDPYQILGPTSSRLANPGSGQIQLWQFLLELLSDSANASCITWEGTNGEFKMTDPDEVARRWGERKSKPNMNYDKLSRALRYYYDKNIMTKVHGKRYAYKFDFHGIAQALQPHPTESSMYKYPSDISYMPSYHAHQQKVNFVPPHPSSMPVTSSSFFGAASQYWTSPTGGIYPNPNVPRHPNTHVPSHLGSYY
In a few lines:
(§1)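 After expression in yeast as GST fusions, human transcription factors were bound to glutathione beads, DNA-barcoded and mixed with a tag-only sample. The pools were incubated with 200 nmole of a 16-mer random double-stranded DNA library in Tris/NaCl/DTT/glycerol buffer (30 min, room temperature), washed and crosslinked with 0.1% formaldehyde. Proximity ligation with BsaI/T4 ligase ran for 1 h at 37 °C, before PCR amplification and sequencing on an Illumina NextSeq500. Binding signal is a hexamer's read frequency for a factor divided by its frequency for the tag-only sample.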

The target in a further assay is T2, ELK1 (Homo sapiens, UniProt P19419 1-428).
T2 sequence: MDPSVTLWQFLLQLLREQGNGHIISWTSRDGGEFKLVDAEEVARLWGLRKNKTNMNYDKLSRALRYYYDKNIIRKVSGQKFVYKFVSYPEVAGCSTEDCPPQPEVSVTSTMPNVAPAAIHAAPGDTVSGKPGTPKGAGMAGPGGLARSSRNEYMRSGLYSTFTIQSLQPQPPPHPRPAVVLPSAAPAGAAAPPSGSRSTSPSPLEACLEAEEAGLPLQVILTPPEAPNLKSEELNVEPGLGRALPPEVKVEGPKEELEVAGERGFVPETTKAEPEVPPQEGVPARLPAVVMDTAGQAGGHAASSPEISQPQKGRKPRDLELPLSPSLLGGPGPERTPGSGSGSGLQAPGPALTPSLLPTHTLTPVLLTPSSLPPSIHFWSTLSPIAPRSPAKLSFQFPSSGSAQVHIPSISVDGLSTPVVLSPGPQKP
In a few lines:
as §1

The target of the next assay is T3, GABPA (Homo sapiens, UniProt Q06546 1-454).
T3 sequence: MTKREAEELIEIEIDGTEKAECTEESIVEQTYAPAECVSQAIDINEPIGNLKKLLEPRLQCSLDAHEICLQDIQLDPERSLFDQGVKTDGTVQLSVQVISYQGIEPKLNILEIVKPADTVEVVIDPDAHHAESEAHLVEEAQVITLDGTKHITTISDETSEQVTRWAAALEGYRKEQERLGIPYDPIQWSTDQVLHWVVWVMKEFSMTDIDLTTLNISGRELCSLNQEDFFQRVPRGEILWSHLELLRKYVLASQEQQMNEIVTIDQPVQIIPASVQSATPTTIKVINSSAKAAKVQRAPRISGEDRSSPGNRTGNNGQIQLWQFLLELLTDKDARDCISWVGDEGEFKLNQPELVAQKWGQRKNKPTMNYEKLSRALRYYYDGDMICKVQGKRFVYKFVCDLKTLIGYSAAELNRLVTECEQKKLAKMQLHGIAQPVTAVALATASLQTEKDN
In a few lines:
as §1

For a further assay, the target named is T4, ERG (Homo sapiens, UniProt P11308 1-479).
T4 sequence: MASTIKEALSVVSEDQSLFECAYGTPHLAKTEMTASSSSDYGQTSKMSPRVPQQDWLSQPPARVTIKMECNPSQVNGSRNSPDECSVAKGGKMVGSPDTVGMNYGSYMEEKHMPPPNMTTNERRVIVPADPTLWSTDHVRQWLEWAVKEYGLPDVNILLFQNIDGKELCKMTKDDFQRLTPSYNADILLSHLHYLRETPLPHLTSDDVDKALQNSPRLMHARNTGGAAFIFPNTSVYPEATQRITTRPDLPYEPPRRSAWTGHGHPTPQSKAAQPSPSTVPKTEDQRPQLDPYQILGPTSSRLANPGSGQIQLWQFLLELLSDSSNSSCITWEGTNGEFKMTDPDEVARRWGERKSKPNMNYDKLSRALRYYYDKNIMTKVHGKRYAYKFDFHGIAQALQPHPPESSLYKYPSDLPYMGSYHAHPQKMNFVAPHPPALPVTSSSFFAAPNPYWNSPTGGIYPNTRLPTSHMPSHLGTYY
In a few lines:
as §1

Another assay concerns the target ELF1 (Homo sapiens, UniProt P32519 1-619). In a few lines: as §1
For the next assay, the target named is T5, EHF (Homo sapiens, UniProt Q9NZC4 1-300).
T5 sequence: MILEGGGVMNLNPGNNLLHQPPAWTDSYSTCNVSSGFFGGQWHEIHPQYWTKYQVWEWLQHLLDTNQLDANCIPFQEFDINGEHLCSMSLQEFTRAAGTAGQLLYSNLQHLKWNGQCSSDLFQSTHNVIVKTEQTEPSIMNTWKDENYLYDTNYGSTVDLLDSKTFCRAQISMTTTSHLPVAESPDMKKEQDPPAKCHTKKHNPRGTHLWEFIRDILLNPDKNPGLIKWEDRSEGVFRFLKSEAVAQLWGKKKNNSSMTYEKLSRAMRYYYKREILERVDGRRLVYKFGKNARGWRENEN
The method in brief: as §1

In a further assay the target is SPI1 (Homo sapiens, UniProt P17947 1-270). The method in brief: as §1
The next assay deals with SPIB (Homo sapiens, UniProt Q01892 1-262). The method in brief:
as §1

The target in the next assay is T6, ELK3 (Homo sapiens, UniProt P41970 1-407).
T6 sequence: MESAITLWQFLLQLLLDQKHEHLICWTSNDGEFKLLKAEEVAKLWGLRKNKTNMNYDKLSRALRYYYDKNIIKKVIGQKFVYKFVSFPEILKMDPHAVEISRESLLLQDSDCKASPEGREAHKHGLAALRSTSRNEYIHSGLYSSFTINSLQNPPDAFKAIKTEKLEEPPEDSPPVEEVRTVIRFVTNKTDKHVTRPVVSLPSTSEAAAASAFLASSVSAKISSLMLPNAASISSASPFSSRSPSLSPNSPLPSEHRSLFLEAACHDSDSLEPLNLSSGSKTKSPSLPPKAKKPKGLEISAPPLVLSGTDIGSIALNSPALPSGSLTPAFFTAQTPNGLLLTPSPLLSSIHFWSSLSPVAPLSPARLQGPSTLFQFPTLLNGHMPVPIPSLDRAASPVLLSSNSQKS
In a few lines: as §1

Sequence of SPIB (Q01892 whole entry): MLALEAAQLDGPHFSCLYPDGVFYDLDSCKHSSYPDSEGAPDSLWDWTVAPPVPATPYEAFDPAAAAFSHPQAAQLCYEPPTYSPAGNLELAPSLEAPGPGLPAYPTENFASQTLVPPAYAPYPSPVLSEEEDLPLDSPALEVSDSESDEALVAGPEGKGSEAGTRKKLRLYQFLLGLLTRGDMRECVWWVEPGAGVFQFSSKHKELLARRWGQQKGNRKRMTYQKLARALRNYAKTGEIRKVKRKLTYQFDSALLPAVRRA
Sequence of ELF1 (P32519 whole entry): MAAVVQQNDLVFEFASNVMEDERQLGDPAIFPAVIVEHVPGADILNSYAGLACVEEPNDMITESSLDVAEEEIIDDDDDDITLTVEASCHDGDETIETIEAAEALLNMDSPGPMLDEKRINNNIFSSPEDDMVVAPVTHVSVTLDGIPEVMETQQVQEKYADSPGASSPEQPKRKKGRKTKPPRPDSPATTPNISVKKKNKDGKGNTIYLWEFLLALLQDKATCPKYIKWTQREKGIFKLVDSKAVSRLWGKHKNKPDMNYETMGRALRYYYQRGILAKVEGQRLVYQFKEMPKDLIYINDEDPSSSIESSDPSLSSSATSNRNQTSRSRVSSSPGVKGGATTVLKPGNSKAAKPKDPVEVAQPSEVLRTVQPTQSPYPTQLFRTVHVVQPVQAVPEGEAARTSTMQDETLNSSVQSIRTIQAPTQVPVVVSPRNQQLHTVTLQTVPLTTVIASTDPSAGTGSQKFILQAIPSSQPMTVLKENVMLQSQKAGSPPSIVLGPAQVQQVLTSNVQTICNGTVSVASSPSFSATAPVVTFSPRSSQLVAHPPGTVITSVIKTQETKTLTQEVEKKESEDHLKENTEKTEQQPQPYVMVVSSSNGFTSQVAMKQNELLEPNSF

On to CAATAA, for which the binding signal was 1.12 fold enrichment (6-mer frequency, TF over GST control) in the assay with FLI1; 1.07 fold enrichment (6-mer frequency, TF over GST control) with ELK1; 1.25 fold enrichment (6-mer frequency, TF over GST control) in the assay with GABPA; 1.13 fold enrichment (6-mer frequency, TF over GST control) with ERG; 1.13 fold enrichment (6-mer frequency, TF over GST control) in the assay with ELF1; 1.15 fold enrichment (6-mer frequency, TF over GST control) in the assay with EHF. For the same sequence, the binding signal in the assay with SPI1 is 1.14 fold enrichment (6-mer frequency, TF over GST control); with SPIB, 1.11 fold enrichment (6-mer frequency, TF over GST control); with ELK3, 1.2 fold enrichment (6-mer frequency, TF over GST control).

As for TTATAT, the binding signal with FLI1 was 1.26 fold enrichment (6-mer frequency, TF over GST control); in the assay with ELK1 it was 1.42 fold enrichment (6-mer frequency, TF over GST control); in the assay with GABPA, 1.39 fold enrichment (6-mer frequency, TF over GST control); with ERG it was 1.4 fold enrichment (6-mer frequency, TF over GST control); in the assay with ELF1, 1.34 fold enrichment (6-mer frequency, TF over GST control); in the assay with EHF, 1.41 fold enrichment (6-mer frequency, TF over GST control). Also, the binding signal was 1.32 fold enrichment (6-mer frequency, TF over GST control) in the assay with SPI1; 1.51 fold enrichment (6-mer frequency, TF over GST control) with SPIB; 1.18 fold enrichment (6-mer frequency, TF over GST control) with ELK3.

In the case of TAATAT, the binding signal with FLI1 was 1.36 fold enrichment (6-mer frequency, TF over GST control); with ELK1, 1.25 fold enrichment (6-mer frequency, TF over GST control); with GABPA, 1.3 fold enrichment (6-mer frequency, TF over GST control); with ERG, 1.25 fold enrichment (6-mer frequency, TF over GST control); in the assay with ELF1 it was 1.27 fold enrichment (6-mer frequency, TF over GST control); with EHF, 1.3 fold enrichment (6-mer frequency, TF over GST control). Besides, the binding signal is 1.23 fold enrichment (6-mer frequency, TF over GST control) with SPI1; 1.21 fold enrichment (6-mer frequency, TF over GST control) with SPIB; 1.33 fold enrichment (6-mer frequency, TF over GST control) in the assay with ELK3.

For TCCTCA, the binding signal with FLI1 was 1.53 fold enrichment (6-mer frequency, TF over GST control); with ELK1, 1.47 fold enrichment (6-mer frequency, TF over GST control); in the assay with GABPA, 1.6 fold enrichment (6-mer frequency, TF over GST control); with ERG, 1.51 fold enrichment (6-mer frequency, TF over GST control); with ELF1 it was 1.49 fold enrichment (6-mer frequency, TF over GST control); with EHF, 1.65 fold enrichment (6-mer frequency, TF over GST control). The binding signal with SPI1 is 2.25 fold enrichment (6-mer frequency, TF over GST control); in the assay with SPIB, 1.6 fold enrichment (6-mer frequency, TF over GST control); with ELK3, 1.55 fold enrichment (6-mer frequency, TF over GST control).

For AATAAT, the binding signal with FLI1 was 1.23 fold enrichment (6-mer frequency, TF over GST control); in the assay with ELK1 it was 1.24 fold enrichment (6-mer frequency, TF over GST control); in the assay with GABPA, 1.31 fold enrichment (6-mer frequency, TF over GST control); with ERG it was 1.33 fold enrichment (6-mer frequency, TF over GST control); in the assay with ELF1 it was 1.28 fold enrichment (6-mer frequency, TF over GST control); with EHF, 1.36 fold enrichment (6-mer frequency, TF over GST control). Besides, the binding signal is 1.24 fold enrichment (6-mer frequency, TF over GST control) with SPI1; 1.32 fold enrichment (6-mer frequency, TF over GST control) with SPIB; 1.39 fold enrichment (6-mer frequency, TF over GST control) with ELK3.

Consider GCTTCT, for which the binding signal with FLI1 was 1.41 fold enrichment (6-mer frequency, TF over GST control); with ELK1 it was 1.49 fold enrichment (6-mer frequency, TF over GST control); in the assay with GABPA, 1.53 fold enrichment (6-mer frequency, TF over GST control); with ERG it was 1.44 fold enrichment (6-mer frequency, TF over GST control); in the assay with ELF1, 1.59 fold enrichment (6-mer frequency, TF over GST control); in the assay with EHF it was 1.52 fold enrichment (6-mer frequency, TF over GST control). Further, the binding signal with SPI1 is 1.43 fold enrichment (6-mer frequency, TF over GST control); with SPIB, 1.51 fold enrichment (6-mer frequency, TF over GST control); with ELK3, 1.61 fold enrichment (6-mer frequency, TF over GST control).

For the sequence ACTAAC, the binding signal with FLI1 is 1.21 fold enrichment (6-mer frequency, TF over GST control); in the assay with ELK1, 1.3 fold enrichment (6-mer frequency, TF over GST control); with GABPA, 1.26 fold enrichment (6-mer frequency, TF over GST control); with ERG, 1.32 fold enrichment (6-mer frequency, TF over GST control); with ELF1, 1.3 fold enrichment (6-mer frequency, TF over GST control); in the assay with EHF, 1.27 fold enrichment (6-mer frequency, TF over GST control). Besides, the binding signal is 1.33 fold enrichment (6-mer frequency, TF over GST control) with SPI1; 1.24 fold enrichment (6-mer frequency, TF over GST control) with SPIB; 1.25 fold enrichment (6-mer frequency, TF over GST control) in the assay with ELK3.
